Shown is part of a subset that was picked to be rich in hits.
mcGAS MS inh – blocks mouse cGAS cGAMP production. Q8C6L5. recombinant mouse cGAS, cGAMP by RapidFire MS. inhibition, % at 12.5 µM. 130,000 tested, 0.18% active. AID 1259397;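 active = inhibition of cGAS enzyme activity at or above 60%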;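 note: enzyme stimulated by 45 bp dsDNA with ATP and GTP substrates; cGAMP share of summed cGAMP plus half ATP and half GTP signals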
Target sequence (Q8C6L5 whole entry, looked up): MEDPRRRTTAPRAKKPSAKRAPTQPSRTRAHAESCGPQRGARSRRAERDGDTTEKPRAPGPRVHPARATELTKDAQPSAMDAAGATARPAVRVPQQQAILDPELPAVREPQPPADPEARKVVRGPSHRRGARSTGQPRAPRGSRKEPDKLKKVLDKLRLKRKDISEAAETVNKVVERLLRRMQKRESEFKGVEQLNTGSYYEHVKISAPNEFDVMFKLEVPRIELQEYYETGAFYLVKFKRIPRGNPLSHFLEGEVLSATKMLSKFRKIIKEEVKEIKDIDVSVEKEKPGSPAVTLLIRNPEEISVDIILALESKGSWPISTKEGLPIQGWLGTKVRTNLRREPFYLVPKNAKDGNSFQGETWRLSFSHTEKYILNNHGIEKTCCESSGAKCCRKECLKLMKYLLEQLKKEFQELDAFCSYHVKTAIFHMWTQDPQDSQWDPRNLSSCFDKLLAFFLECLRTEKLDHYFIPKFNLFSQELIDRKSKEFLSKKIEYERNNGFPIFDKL
A number is an active result; n = inactive; ! = a repeat was not active.

SMILES	mcGAS MS inh
CCOc1cc(-c2[nH]c(=S)[nH]c(=O)c2C#N)ccc1O	99
COc1cccc2c1C(=O)c1c(O)c3c(c(O)c1C2=O)C[C@@](O)(C(C)=O)C[C@@H]3OC1CC(N)C(O)C(C)O1 (some centres not stated)	93
N#Cc1c(-c2ccco2)[nH]c(=S)[nH]c1=O	n
CCOc1ccc(C(=O)c2nc3c(n2O)CCCCC3)cc1OCC	n
CCn1c(C)cc(O)c(C(c2cccs2)N2CCCCC2)c1=O (configuration not stated)	62.5
CCOC(=O)c1c(S(=O)(=O)N(Cc2cccs2)C2CC2)n[nH]c1C	n
O=C(C1CCN(S(=O)(=O)N2CCCCC2)CC1)N1CCCCCC1	n
Cn1c(C(=O)Nc2cnc(C(C)(C)C)nc2)cc(Cl)c1Cl	n
Cc1ccc(C(=O)c2nc3c(n2O)CCCCC3)cc1	89.7
CCC1(C)NC(=O)N(/N=C\C2=Cc3cc(Cl)cc(Cl)c3OC2)C1=O (configuration not stated)	n
NC(=O)N1CCN(C(=O)c2ccccc2C2CCNC2)CC1 (configuration not stated)	n
O=C1NC(=S)SC1=Cc1cc(O)c(O)c(Cl)c1	97.4
COC(=O)c1c(N)sc2c1CCC2	n
Nc1c(-c2ccccc2)cnn1-c1ccc([N+](=O)[O-])cc1	n
O=C(CCc1ncc(-c2ccc(F)cc2)o1)N1CCN(c2ccccc2)CC1	n
COc1cc(C(=O)NS(=O)(=O)c2ccc(C#N)cc2)ccc1C	n
O=C(CCCN1C(=O)c2ccc(Br)cc2C1=O)Nc1nncs1	n
O=c1[nH]c2cc3nc(C(F)(F)F)[nH]c3cc2[nH]1	n
CCC(c1cccs1)n1cc2ncccc2c1O (configuration not stated)	n
N#CC(=Cc1ccc([N+](=O)[O-])o1)c1nc(C2CC2)cs1	n
CCC(=O)C(C#N)c1nnc(-c2ccccc2)s1 (configuration not stated)	95
CNC(=O)NC(=O)COC(=O)c1cc2c(s1)CCC2	n
O=c1cc(-c2ccccc2)n2c(=S)[nH]nc2[nH]1	68
Cc1cc2nc(-c3ccccc3)c(=O)n(C)c2cc1C	n
COC(=O)c1c(N)sc2c1CCCC2	n
SMILES	mcGAS MS inh
CC(C)c1cc(C2CCN(C(=O)c3nc(C(C)C)cs3)CC2)[nH]n1	n
CCn1c(C)cc(O)c(C(c2cccs2)N2CCC(C)CC2)c1=O (configuration not stated)	n
CC(C)(C)OC(=O)NCC(C)(NC(=O)Nc1ccncc1)C1CC1 (configuration not stated)	n
O=C(CCN=C1NS(=O)(=O)c2ccccc21)NCCSc1ccc(Cl)cc1	n
CCSc1nnc2c3ccccc3n(C)c2n1	n
CCC(NC(=O)Cc1c[nH]c(=O)n(C)c1=O)c1cc(C)ccn1 (configuration not stated)	n
O=C(Nc1nc(CN2CCCCC2)cs1)C1=Cc2ccccc2OC1	n
N#CC1C(=N)SC(=N)C(C#N)C1c1ccc(Br)cc1 (configuration not stated)	n
C=C(Br)CNC(=O)N1CCCN(C(=O)c2ccccc2Cl)CC1	n
O=C(Nc1nnc(-c2ccccc2)s1)c1cccc(C(F)(F)F)c1	n
c1ccc(C2=NCCn3c(CN4CCN(c5ccccn5)CC4)ccc32)cc1	n
CCN1C(=O)NC(c2ccccc2[N+](=O)[O-])C(C(=O)OCCOC)=C1C (configuration not stated)	n
O=C(CCc1nnc(Cc2ccc3c(c2)OCO3)o1)N1CCc2ccccc2C1	n
O=S(=O)(N=Cc1c(O)ccc2ccccc12)c1ccccc1	n
Cc1nnc(NC(=O)c2ccc(S(=O)(=O)Nc3cccc(C(F)(F)F)c3)o2)s1	75.6
O=C(C1CCC1)N1CCCC(N2CCN(c3ccccc3F)CC2)C1 (configuration not stated)	n
CS(=O)(=O)c1ncc2c(n1)c(=O)c(C#N)c1[nH]c3ccccc3c(=O)n12	67
CC(C)OC(=O)C(C#N)=Cc1ccc([N+](=O)[O-])o1	64
Cc1cc2nc3c(=O)[nH]c(=O)nc-3n(CC(O)C(O)C(O)CO)c2cc1C (configuration not stated)	n
CN1C(C)(C)CC(NC(=O)c2cc(F)c(-n3ccnc3-c3ccccc3)cc2F)CC1(C)C	n
O=C(c1cc(COc2ccc3c(c2)CCCC3)on1)N1CCCN(c2ncccn2)CC1	n
CNc1ccc(-c2cncc3ccccc23)cn1	n
Cc1nc2ncccn2c1C(=O)N1CCCC(Cc2ccc(C(=O)O)cc2)C1 (configuration not stated)	n
NC(=S)CC(=O)N1CCOCC1	n
COc1cc(C=C2SC(=S)NC2=O)cc(OC)c1OC	n
SMILES	mcGAS MS inh
O=C(Nc1ccnn1Cc1ccsc1)C1CC2CCC1C2 (configuration not stated)	n
CCC1(O)CC(OC2CC(N(C)C)C(OC3CC(O)C(OC4CCC(=O)C(C)O4)C(C)O3)C(C)O2)c2c(cc3c(c2O)C(=O)c2c(O)cccc2C3=O)C1C(=O)OC (configuration not stated)	97
O=C1NC(=S)SC1=Cc1ccccc1Cl	n
COc1ccc(CNC(c2ccc(Cl)cc2)c2nccn2C)cc1C (configuration not stated)	n
CCOc1ccc(N2C(=S)SC3CS(=O)(=O)CC32)cc1 (configuration not stated)	n
Brc1cccc(-c2nnc(SCC=Cc3ccccc3)o2)c1	n
CCCOC(=O)C1=C(C)N(C)C(=O)NC1c1ccc([N+](=O)[O-])cc1 (configuration not stated)	n
O=C(C1Nc2ccccc2C2C=CCC12)N1CCn2cncc2C1 (configuration not stated)	n
CCCc1cc(=O)[nH]c2n[nH]c(=S)n12	n
O=C(CCl)NCCOc1ccc(Cl)cc1	n
Cc1noc(C)c1C(=O)Nc1cccc(OCC2CCCO2)c1 (configuration not stated)	n
CC1(C)Cc2c(cnn2-c2ccc([N+](=O)[O-])cc2)-c2[nH]c3ccccc3c21	76
CSC1(CNc2ccc(Br)cn2)CCOCC1	70.5
Brc1ccc(C=NN=C2CC(c3ccccc3)N=N2)o1 (configuration not stated)	n
NC(=O)NO	n
Cc1cc2nc3c(=O)[nH]c(=O)nc-3n(C)c2cc1C=O	91.1
N#CC1C(=N)Oc2n[nH]c(-c3ccc(F)cc3)c2C1c1cn[nH]c1-c1ccc(F)cc1 (configuration not stated)	n
CCSc1nnc2c(=O)[nH]c(=O)[nH]c2n1	84
Cc1ccccc1CC(=O)NNC(=O)C1CCCCC1	n
CCCN1C(=O)COCc2cc(-c3ccccc3OC)ccc21	n
COc1cccc2c1C(=O)c1c(O)c3c(c(O)c1C2=O)C[C@@](O)(C(=O)CO)C[C@@H]3O[C@H]1C[C@H](N)[C@H](O)[C@H](C)O1	96
CC(=O)N1N=C(c2cn(-c3ccccc3)nc2-c2ccccc2)CC1c1ccccc1O (configuration not stated)	n
O=C(c1cc(-c2ccc(F)cc2)c[nH]1)N1CCOCC1	n
O=c1c(O[C@@H]2O[C@H](CO)[C@H](O)[C@H](O)[C@H]2O)c(-c2ccc(O)c(O)c2)oc2cc(O)cc(O)c12	n

Compound activity: PubChem BioAssay, Fisher Drug Discovery Resource Center
